# Source: PMC7862700, “An all-to-all approach to the identification of sequence-specific readers for epigenetic DNA modifications on cytosine”
# Key:
# Experiment in all cases: DAPPL (digital affinity profiling via proximity ligation, sequencing); 10 mM Tris-HCl pH 7.5, 50 mM NaCl, 1 mM DTT, 4% glycerol, room temperature, 30 min; GST-TFs on glutathione beads, 16-mer random dsDNA library, 0.1% formaldehyde crosslink after washing; high values mean tight binding
# FEV = target: T1, FEV (Homo sapiens, UniProt Q99581 1-238); conditions: protein: recombinant; tags: N-terminal GST; dsDNA, one strand shown
# T1 sequence: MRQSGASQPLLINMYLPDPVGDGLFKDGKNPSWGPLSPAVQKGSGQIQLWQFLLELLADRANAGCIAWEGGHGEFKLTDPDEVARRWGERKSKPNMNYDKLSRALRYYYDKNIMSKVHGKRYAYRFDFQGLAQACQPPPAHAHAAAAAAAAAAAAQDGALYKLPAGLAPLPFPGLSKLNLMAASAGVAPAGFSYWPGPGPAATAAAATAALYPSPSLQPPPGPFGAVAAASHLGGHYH
# In short: (§1)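 Binding signal is each hexamer's read frequency for a factor divided by its frequency in the tag-only sample. The factors were GST-fused human transcription factors from yeast, captured on glutathione beads, DNA-barcoded and pooled with that sample. Pools were incubated with 200 nmole of a random double-stranded 16-mer DNA library in Tris/NaCl/DTT/glycerol buffer at room temperature for 30 min, then washed, crosslinked with 0.1% formaldehyde, proximity-ligated with BsaI/T4 ligase (1 h, 37 °C), PCR-amplified and sequenced on an Illumina NextSeq500.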
# ETV5 = ETV5 (Homo sapiens, UniProt P41161 1-510); conditions: protein: recombinant; tags: N-terminal GST; dsDNA, one strand shown
# In short: as §1
# HSF1 = HSF1 (Homo sapiens, UniProt Q00613 1-529); conditions: protein: recombinant; tags: N-terminal GST; chain copies: 3; dsDNA, one strand shown
# In short: as §1
# SPIC = target: T2, SPIC (Homo sapiens, UniProt Q8N5J4 1-248); conditions: protein: recombinant; tags: N-terminal GST; dsDNA, one strand shown
# T2 sequence: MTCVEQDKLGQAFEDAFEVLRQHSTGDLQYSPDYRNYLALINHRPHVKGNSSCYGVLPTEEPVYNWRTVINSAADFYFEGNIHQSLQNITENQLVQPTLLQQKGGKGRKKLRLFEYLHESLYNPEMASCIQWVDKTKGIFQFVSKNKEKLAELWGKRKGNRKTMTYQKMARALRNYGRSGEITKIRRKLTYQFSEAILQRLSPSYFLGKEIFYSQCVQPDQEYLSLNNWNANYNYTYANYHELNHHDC
# In short: as §1
# ELF4 = ELF4 (Homo sapiens, UniProt Q99607 1-663); conditions: protein: recombinant; tags: N-terminal GST; dsDNA, one strand shown
# In short: as §1
# ELK4 = target: T3, ELK4 (Homo sapiens, UniProt P28324-2 1-405); conditions: protein: recombinant; tags: N-terminal GST; dsDNA, one strand shown
# T3 sequence: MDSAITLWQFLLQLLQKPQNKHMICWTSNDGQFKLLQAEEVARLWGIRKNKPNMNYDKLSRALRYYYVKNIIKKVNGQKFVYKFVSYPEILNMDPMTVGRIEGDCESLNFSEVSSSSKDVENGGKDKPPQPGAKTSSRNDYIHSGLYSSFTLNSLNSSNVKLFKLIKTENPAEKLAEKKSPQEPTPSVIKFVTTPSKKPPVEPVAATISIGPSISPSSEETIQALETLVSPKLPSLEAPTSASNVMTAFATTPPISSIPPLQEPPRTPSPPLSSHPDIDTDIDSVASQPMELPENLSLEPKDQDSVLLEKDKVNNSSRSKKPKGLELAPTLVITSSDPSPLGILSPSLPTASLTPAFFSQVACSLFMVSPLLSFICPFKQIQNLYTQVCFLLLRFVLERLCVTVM
# In short: as §1
# ETV2 = target: T4, ETV2 (Homo sapiens, UniProt O00321 1-342); conditions: protein: recombinant; tags: N-terminal GST; dsDNA, one strand shown
# T4 sequence: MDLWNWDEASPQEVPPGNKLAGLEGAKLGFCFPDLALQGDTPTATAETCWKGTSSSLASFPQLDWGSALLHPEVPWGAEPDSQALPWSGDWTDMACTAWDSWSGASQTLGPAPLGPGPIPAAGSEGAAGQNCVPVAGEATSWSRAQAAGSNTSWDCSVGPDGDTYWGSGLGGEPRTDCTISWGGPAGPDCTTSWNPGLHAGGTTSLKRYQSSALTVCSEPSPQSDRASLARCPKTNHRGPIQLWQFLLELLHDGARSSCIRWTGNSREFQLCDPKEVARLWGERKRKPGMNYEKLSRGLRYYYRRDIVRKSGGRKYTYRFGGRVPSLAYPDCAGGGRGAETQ
# In short: as §1
# ELF3 = target: T5, ELF3 (Homo sapiens, UniProt P78545 1-371); conditions: protein: recombinant; tags: N-terminal GST; dsDNA, one strand shown
# T5 sequence: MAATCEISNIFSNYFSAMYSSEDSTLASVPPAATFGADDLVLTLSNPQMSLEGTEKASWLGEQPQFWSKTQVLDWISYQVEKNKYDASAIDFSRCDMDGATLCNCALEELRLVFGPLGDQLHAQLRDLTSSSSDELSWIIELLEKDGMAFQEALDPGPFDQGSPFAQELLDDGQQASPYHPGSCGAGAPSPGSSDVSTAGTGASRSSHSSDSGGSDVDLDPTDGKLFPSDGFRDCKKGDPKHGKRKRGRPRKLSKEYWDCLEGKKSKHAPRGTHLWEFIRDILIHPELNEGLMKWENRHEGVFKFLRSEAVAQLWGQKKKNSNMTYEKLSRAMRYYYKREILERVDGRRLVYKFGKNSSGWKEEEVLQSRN
# In short: as §1
# CRX = CRX (Homo sapiens, UniProt O43186 1-299); conditions: protein: recombinant; tags: N-terminal GST; dsDNA, one strand shown
# In short: as §1
# ETV1 = ETV1 (Homo sapiens, UniProt P50549 1-477); conditions: protein: recombinant; tags: N-terminal GST; dsDNA, one strand shown
# In short: as §1
# ERF = target: T6, ERF (Homo sapiens, UniProt P50548 1-548); conditions: protein: recombinant; tags: N-terminal GST; dsDNA, one strand shown
# T6 sequence: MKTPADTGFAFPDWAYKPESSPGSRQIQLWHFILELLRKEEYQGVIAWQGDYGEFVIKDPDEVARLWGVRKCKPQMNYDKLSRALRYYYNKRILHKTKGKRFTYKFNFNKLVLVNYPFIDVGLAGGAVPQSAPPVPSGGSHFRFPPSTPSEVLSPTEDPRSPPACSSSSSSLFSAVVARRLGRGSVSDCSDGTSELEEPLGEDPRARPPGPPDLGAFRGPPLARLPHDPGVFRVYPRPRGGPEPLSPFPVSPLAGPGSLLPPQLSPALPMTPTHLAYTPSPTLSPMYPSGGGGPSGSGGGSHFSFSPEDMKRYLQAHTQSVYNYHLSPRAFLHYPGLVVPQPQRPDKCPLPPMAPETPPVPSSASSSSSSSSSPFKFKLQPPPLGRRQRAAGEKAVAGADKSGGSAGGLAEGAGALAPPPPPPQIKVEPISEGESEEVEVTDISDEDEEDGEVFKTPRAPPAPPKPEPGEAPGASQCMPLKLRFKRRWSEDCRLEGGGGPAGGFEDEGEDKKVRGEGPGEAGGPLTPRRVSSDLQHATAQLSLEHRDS
# In short: as §1
# ETV3L = target: T7, ETV3L (Homo sapiens, UniProt Q6ZN32 1-361); conditions: protein: recombinant; tags: N-terminal GST; dsDNA, one strand shown
# T7 sequence: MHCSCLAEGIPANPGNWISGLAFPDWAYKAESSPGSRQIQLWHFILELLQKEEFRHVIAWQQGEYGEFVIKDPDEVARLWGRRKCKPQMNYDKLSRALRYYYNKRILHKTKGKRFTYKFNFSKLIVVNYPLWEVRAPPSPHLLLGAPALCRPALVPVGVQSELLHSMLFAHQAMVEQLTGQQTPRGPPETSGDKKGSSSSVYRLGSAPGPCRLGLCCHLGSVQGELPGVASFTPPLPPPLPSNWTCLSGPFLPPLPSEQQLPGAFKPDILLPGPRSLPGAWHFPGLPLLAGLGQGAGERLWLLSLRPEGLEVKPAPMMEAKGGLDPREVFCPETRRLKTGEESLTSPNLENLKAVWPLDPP
# In short: as §1
# ETS2 = target: T8, ETS2 (Homo sapiens, UniProt P15036 1-469); conditions: protein: recombinant; tags: N-terminal GST; dsDNA, one strand shown
# T8 sequence: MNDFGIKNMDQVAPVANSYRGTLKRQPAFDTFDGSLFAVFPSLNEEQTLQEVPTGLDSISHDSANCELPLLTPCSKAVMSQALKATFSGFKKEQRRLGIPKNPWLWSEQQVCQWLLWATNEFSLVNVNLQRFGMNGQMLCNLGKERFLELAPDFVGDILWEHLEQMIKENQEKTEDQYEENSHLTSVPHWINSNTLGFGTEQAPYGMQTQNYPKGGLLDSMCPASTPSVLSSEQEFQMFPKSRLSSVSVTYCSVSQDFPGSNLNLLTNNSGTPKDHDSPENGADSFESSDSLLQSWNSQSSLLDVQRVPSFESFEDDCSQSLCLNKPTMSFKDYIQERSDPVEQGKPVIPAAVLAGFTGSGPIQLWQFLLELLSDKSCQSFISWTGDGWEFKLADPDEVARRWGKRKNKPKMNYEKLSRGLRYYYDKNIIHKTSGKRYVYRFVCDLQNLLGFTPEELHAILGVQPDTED
# In short: as §1
# SPDEF = target: T9, SPDEF (Homo sapiens, UniProt O95238 1-335); conditions: protein: recombinant; tags: N-terminal GST; dsDNA, one strand shown
# T9 sequence: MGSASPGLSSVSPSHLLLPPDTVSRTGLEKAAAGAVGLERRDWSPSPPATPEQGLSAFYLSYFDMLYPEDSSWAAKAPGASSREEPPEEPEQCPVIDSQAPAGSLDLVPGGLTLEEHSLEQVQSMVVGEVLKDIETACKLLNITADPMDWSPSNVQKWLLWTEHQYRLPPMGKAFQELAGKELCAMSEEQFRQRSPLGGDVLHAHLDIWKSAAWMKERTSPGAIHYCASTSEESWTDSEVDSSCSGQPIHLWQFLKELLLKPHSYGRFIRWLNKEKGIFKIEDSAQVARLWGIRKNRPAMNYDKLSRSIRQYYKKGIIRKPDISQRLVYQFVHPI
# In short: as §1
# ETV7 = target: T10, ETV7 (Homo sapiens, UniProt Q9Y603 1-341); conditions: protein: recombinant; tags: N-terminal GST; dsDNA, one strand shown
# T10 sequence: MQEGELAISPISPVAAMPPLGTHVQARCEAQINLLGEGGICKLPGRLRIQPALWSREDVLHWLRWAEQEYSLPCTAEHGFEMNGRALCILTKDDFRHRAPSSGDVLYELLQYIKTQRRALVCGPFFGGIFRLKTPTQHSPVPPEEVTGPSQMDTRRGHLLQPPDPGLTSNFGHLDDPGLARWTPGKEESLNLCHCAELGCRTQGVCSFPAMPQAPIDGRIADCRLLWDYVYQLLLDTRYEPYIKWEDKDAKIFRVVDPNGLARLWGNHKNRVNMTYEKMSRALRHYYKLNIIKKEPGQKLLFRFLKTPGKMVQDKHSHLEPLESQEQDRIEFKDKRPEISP
# In short: as §1
# ELF5 = target: T11, ELF5 (Homo sapiens, UniProt Q9UKW6-2 1-255); conditions: protein: recombinant; tags: N-terminal GST; dsDNA, one strand shown
# T11 sequence: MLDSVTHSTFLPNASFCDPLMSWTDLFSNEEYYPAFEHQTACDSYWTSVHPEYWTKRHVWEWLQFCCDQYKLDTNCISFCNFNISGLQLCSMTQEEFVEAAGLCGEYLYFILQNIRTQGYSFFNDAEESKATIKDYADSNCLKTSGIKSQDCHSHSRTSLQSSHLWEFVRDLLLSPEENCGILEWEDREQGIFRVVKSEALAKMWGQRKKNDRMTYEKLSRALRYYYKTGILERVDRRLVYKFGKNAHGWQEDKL
# In short: as §1
# ETV3 = target: T12, ETV3 (Homo sapiens, UniProt P41162-2 1-143); conditions: protein: recombinant; tags: N-terminal GST; dsDNA, one strand shown
# T12 sequence: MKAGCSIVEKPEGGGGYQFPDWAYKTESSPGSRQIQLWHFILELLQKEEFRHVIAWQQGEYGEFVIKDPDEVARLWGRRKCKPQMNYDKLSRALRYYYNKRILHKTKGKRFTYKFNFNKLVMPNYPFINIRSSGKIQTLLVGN
# In short: as §1
# ETV6 = ETV6 (Homo sapiens, UniProt P41212 1-452); conditions: protein: recombinant; tags: N-terminal GST; dsDNA, one strand shown
# In short: as §1
# ETV1, sequence (P50549 whole entry): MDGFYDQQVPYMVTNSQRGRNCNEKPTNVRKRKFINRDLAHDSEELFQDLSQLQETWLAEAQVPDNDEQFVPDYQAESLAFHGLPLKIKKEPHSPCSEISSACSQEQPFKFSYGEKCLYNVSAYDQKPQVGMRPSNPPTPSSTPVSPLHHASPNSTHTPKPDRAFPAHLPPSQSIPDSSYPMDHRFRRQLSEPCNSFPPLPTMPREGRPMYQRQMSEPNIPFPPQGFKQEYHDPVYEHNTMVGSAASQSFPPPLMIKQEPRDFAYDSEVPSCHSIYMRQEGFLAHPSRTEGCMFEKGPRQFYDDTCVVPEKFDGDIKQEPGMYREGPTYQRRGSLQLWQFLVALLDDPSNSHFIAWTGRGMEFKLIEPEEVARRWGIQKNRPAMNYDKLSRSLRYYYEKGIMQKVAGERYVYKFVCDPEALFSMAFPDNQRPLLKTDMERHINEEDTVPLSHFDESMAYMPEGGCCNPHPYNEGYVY
# ETV6, sequence (P41212 whole entry): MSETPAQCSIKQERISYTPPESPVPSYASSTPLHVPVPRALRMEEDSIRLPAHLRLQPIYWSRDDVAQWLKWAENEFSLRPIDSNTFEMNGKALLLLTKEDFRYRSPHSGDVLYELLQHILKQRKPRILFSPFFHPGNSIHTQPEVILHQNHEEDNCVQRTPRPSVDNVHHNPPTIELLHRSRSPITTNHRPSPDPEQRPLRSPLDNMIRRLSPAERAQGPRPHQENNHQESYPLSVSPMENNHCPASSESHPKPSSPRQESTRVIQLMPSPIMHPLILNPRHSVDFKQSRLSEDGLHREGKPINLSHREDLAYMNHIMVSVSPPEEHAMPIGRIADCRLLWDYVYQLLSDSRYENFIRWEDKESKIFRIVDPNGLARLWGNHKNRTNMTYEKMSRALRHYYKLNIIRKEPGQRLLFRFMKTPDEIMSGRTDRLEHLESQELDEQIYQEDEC
# ETV5, sequence (P41161 whole entry): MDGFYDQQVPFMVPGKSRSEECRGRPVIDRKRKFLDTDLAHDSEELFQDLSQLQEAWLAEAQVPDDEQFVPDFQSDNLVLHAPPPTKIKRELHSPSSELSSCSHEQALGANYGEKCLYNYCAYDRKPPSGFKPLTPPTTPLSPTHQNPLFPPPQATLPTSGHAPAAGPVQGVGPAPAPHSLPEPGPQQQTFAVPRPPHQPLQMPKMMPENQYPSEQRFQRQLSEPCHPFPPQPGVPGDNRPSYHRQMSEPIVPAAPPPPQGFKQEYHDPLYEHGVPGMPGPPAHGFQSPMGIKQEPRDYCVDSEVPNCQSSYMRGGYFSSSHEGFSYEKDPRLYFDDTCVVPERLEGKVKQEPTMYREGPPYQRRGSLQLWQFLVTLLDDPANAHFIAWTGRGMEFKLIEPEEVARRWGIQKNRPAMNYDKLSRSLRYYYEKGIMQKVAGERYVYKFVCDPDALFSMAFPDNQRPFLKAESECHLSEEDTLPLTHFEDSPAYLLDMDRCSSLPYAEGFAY
# ELF4, sequence (Q99607 whole entry): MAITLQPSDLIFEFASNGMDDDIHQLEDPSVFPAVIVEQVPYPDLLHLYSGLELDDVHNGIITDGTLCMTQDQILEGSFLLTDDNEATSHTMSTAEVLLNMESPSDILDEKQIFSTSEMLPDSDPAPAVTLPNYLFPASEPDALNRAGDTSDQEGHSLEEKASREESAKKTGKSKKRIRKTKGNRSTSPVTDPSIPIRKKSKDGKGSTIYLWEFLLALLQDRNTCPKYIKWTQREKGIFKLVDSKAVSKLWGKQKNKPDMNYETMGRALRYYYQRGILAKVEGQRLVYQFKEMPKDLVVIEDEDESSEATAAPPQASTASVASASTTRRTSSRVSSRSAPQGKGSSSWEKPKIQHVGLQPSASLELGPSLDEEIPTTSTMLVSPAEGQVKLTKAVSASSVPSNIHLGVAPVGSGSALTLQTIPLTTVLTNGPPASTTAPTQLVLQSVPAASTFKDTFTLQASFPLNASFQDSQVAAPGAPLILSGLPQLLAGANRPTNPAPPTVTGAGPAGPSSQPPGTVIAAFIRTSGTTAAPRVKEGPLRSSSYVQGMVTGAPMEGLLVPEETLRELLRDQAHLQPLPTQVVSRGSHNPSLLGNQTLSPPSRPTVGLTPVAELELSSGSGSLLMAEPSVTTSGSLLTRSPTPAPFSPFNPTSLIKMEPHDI
# HSF1, sequence (Q00613 whole entry): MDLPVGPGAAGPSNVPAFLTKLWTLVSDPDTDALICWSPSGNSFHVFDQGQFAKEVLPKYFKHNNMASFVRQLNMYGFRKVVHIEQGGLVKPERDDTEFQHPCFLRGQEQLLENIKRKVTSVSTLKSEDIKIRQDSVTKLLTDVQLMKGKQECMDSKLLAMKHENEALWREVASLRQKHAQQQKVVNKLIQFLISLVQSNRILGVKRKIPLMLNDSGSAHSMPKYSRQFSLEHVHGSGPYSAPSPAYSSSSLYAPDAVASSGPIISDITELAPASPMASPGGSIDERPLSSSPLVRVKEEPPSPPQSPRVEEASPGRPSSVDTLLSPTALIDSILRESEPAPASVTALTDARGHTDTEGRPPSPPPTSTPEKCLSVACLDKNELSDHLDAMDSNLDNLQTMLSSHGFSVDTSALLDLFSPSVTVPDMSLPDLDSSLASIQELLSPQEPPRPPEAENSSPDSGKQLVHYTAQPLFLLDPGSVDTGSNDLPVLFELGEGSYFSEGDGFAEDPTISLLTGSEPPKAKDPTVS
# CRX, sequence (O43186 whole entry): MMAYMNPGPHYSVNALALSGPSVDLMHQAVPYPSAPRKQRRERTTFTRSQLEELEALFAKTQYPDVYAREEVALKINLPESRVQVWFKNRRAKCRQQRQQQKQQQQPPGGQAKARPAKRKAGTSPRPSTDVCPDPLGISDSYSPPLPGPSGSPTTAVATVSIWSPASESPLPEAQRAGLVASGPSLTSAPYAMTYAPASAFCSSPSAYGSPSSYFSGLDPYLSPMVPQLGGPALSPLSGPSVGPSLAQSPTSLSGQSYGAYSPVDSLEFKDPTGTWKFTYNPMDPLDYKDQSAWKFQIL
sequence,measurement,setting,value
ATACTG,binding signal,FEV,"1.04 fold enrichment (6-mer frequency, TF over GST control)"
same,binding signal,ETV5,"1.15 fold enrichment (6-mer frequency, TF over GST control)"
same,binding signal,HSF1,"1.06 fold enrichment (6-mer frequency, TF over GST control)"
same,binding signal,SPIC,"1.06 fold enrichment (6-mer frequency, TF over GST control)"
same,binding signal,ELF4,"1.16 fold enrichment (6-mer frequency, TF over GST control)"
same,binding signal,ELK4,"1.29 fold enrichment (6-mer frequency, TF over GST control)"
same,binding signal,ETV2,"1.32 fold enrichment (6-mer frequency, TF over GST control)"
same,binding signal,ELF3,"1.18 fold enrichment (6-mer frequency, TF over GST control)"
same,binding signal,CRX,"1.11 fold enrichment (6-mer frequency, TF over GST control)"
same,binding signal,ETV1,"1.05 fold enrichment (6-mer frequency, TF over GST control)"
same,binding signal,ERF,"1.14 fold enrichment (6-mer frequency, TF over GST control)"
same,binding signal,ETV3L,"1.23 fold enrichment (6-mer frequency, TF over GST control)"
same,binding signal,ETS2,"1.1 fold enrichment (6-mer frequency, TF over GST control)"
same,binding signal,SPDEF,"1.18 fold enrichment (6-mer frequency, TF over GST control)"
same,binding signal,ETV7,"1.09 fold enrichment (6-mer frequency, TF over GST control)"
same,binding signal,ELF5,"1.07 fold enrichment (6-mer frequency, TF over GST control)"
same,binding signal,ETV3,"1.12 fold enrichment (6-mer frequency, TF over GST control)"
same,binding signal,ETV6,"1.07 fold enrichment (6-mer frequency, TF over GST control)"
